25 compounds from the supplement of paper PMC7156485 can be followed below.

± gives the standard deviation of the averaged measurements.

What all share (settings): concentration: 10 µM; 24 h
Assay [1] concerns HCC1569. Nature of the assay: cell number relative to DMSO (% of DMSO); higher = more cells (less growth inhibition / toxicity). Summed up:
(§1)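 Treatment: HCC1569 and TDF cells, 800 per well in 384-well plates with RPMI and 10% FBS, were given compounds at 10 µM for 24 h at 37 °C, in triplicate. Readout: after 3.7% formaldehyde fixation, cells were stained with a rabbit anti-H1.0 antibody, an AlexaFluor 647 secondary and DAPI. Reported values are H1.0 nuclear intensity or cell number as percent of the plate control, taken as the median of replicates, with positional smoothing for HCC1569.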

The test system of assay [2] is TDF. Described as above. Summed up: as §1
The subject of assay [3] is TDF. Nature of the assay: H1.0 immunofluorescence intensity relative to DMSO (% of DMSO); higher = stronger H1.0 induction, active = 120 or more. Summed up:
as §1

The subject of assay [4] is HCC1569. Put plainly: H1.0 immunofluorescence intensity relative to DMSO (% of DMSO); higher = stronger H1.0 induction, active = 140 or more. An outline of the steps:
as §1
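Throughout, for H1.0 immunofluorescence intensity relative to DMSO: TDF is a line of transformed human dermal fibroblasts of mesenchymal origin.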
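Throughout, for cell number relative to DMSO: TDF denotes transformed human dermal fibroblasts of mesenchymal origin.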

On to `Cl.Cn1ccc2cc3c(cc21)CCN3C(=O)Nc1cccnc1`, for which the cell number in the assay with HCC1569 [1] was found to be 101; in the assay on TDF [2] it was 112. In addition, the results for the H1.0 immunofluorescence intensity in the assay with TDF [3] and in the assay on HCC1569 [4] were 87.9 (inactive) and 100 (inactive), respectively.

`COc1cc2c(cc1OC)-c1[nH]nc(Nc3cccc(F)c3)c1C2` [PDGF Receptor Tyrosine Kinase Inhibitor IV]: the cell number with HCC1569 [1] worked out at 64.3; in the assay with TDF [2], 8.88. The H1.0 immunofluorescence intensity is 131 (active) in the assay on TDF [3] and 160 (active) in the assay on HCC1569 [4].

On to `O=C(O)C1=CC(=NNc2ccc(S(=O)(=O)Nc3ccccn3)cc2)C=CC1=O` [Sulfasalazine], for which the cell number in the assay on HCC1569 [1] was determined as 106; with TDF [2], 102. For the same compound, the H1.0 immunofluorescence intensity in the assay with TDF [3] is 93 (inactive); with HCC1569 [4] it was 88.7 (inactive).

As to `CC(C)c1[nH]n(-c2c(Cl)cccc2Cl)c2nc(Cc3ccc(OCCO)cc3)nc(=O)c1-2` [Cdk/Crk Inhibitor], the cell number was found to be 55 in the assay with HCC1569 [1] and 26.7 in the assay with TDF [2]. In addition, the H1.0 immunofluorescence intensity in the assay on TDF [3] was 131 (active); with HCC1569 [4] it was 143 (active).

In the case of `O=C1NC(=O)C(c2cnc3ccccn23)=C1c1cn2c3c(cc(F)cc13)CN(C(=O)N1CCCCC1)CC2`, the cell number in the assay on HCC1569 [1] was found to be 66.9; in the assay on TDF [2], 63. The H1.0 immunofluorescence intensity with TDF [3] is 138 (active); with HCC1569 [4], 176 (active).

Take `CCCCCC(O)C=CC=CCC=CCC=CCCCC(=O)O` (stereo not given): the cell number in the assay with HCC1569 [1] amounted to 103; in the assay with TDF [2], 100. Further, the H1.0 immunofluorescence intensity with TDF [3] is 96.7 (inactive); with HCC1569 [4] it was 99.7 (inactive).

As for `CCCCC1C(=O)N(c2ccccc2)N(c2ccccc2)C1=O` [Phenylbutazone], the cell number was 101 ± 1.3 in the assay on HCC1569 [1] and 106 ± 10 in the assay with TDF [2]. The values for the H1.0 immunofluorescence intensity with TDF [3] and in the assay with HCC1569 [4] were 93.7 (inactive) and 97.5 (inactive), respectively.

For the compound `C=CCc1ccccc1OCC(O)CNC(C)C.Cl` (stereo not given) [Alprenolol hydrochloride], the cell number worked out at 96.8 in the assay with HCC1569 [1] and 91 in the assay on TDF [2]. The H1.0 immunofluorescence intensity with TDF [3] is 103 (inactive); with HCC1569 [4] it was 104 (inactive).

Take `COc1ccc(C2(C#N)CCC(C(=O)O)CC2)cc1OC1CCCC1` (stereo not given): the results for the cell number in the assay on HCC1569 [1] and with TDF [2] were 105 and 99.6, respectively. In addition, the values for the H1.0 immunofluorescence intensity with TDF [3] and in the assay with HCC1569 [4] were 98.8 (inactive) and 90.2 (inactive), respectively.

On to `Cc1ccccc1-n1c(Cn2nc(-c3cccc(O)c3)c3c(N)ncnc32)nc2cccc(C)c2c1=O`, for which the cell number was 96.9 in the assay with HCC1569 [1] and 95.1 in the assay with TDF [2]. Moreover, the values for the H1.0 immunofluorescence intensity with TDF [3] and in the assay on HCC1569 [4] were 97.7 (inactive) and 103 (inactive), respectively.

For the compound `OCC1OC(n2cnc3c(NC4CCCC4)ncnc32)C(O)C1O` (stereo not given) [N6-Cyclopentyladenosine], the values for the cell number with HCC1569 [1] and with TDF [2] were 99.8 and 104, respectively. For the same compound, the H1.0 immunofluorescence intensity was 93.5 (inactive) in the assay with TDF [3] and 97.7 (inactive) in the assay with HCC1569 [4].

Turning to `O=C1Nc2ccccc2C1=C1Nc2ccccc2C1=O` [Indirubin], the results for the cell number in the assay with HCC1569 [1] and with TDF [2] were 97.2 and 94.7, respectively. Also, the values for the H1.0 immunofluorescence intensity in the assay on TDF [3] and with HCC1569 [4] were 105 (inactive) and 102 (inactive), respectively.

In the case of `O=C(O)C=Cc1ccc(Cn2ccnc2)cc1` [Ozagrel], the cell number with HCC1569 [1] is 100; with TDF [2], 101. The H1.0 immunofluorescence intensity in the assay on TDF [3] is 93.8 (inactive); in the assay on HCC1569 [4] it was 104 (inactive).

As for `COC(=O)c1cnn(-c2ccc(F)cc2F)c1/C=N/NC(=S)NC(C)(C)C`, the cell number stood at 95.9 in the assay on HCC1569 [1] and 101 in the assay on TDF [2]. The H1.0 immunofluorescence intensity in the assay on TDF [3] is 99 (inactive); in the assay on HCC1569 [4] it was 102 (inactive).

Regarding `C=Cc1c(C)c2cc3[nH]c(cc4nc(cc5nc(cc1[nH]2)C(C)=C5CCC(=O)O)C(CCC(=O)O)=C4C)c(C)c3C=C` [Protoporphyrin IX disodium], the cell number came out at 103 in the assay on HCC1569 [1] and 86.7 in the assay on TDF [2]. Moreover, the H1.0 immunofluorescence intensity in the assay with TDF [3] and in the assay on HCC1569 [4] was 100 (inactive) each time.

Take `O=C(OC12CC3CC(CC(C3)C1)C2)c1ccc(NCc2cc(O)ccc2O)cc1` [1-adamantyl 4-[(2,5-dihydroxybenzyl)amino]benzoate]: the results for the cell number in the assay with HCC1569 [1] and with TDF [2] were 8.48 and 62.1, respectively. Further, the H1.0 immunofluorescence intensity is 120 (inactive) with TDF [3] and 109 (inactive) with HCC1569 [4].

`OCC1OC(Oc2ccc(O)cc2)C(O)C(O)C1O` (stereo not given) [Arbutin]: the values for the cell number in the assay with HCC1569 [1] and with TDF [2] were 99.6 and 101, respectively. Further, the H1.0 immunofluorescence intensity is 102 (inactive) in the assay with TDF [3] and 92.1 (inactive) in the assay on HCC1569 [4].

Regarding `COc1ccccc1N1CCN(CCN(C(=O)c2ccc(I)cc2)c2ccccn2)CC1.Cl` [p-MPPI hydrochloride], the figures for the cell number in the assay on HCC1569 [1] and in the assay with TDF [2] were 97.4 and 96.3, respectively. Further, the results for the H1.0 immunofluorescence intensity in the assay with TDF [3] and with HCC1569 [4] were 96.6 (inactive) and 93.4 (inactive), respectively.

On to `O=C1Nc2cc(Br)ccc2C1=C1N=c2ccccc2=C1NO` [GSK-3 Inhibitor IX], for which the cell number in the assay on HCC1569 [1] was determined as 56.3; with TDF [2], 70.1. The values for the H1.0 immunofluorescence intensity in the assay with TDF [3] and in the assay on HCC1569 [4] were 112 (inactive) and 222 (active), respectively.

With `COc1ccc(OC)c2c(=S)c3ccccc3[nH]c12`, the cell number was 105 in the assay with HCC1569 [1] and 92 with TDF [2]. The H1.0 immunofluorescence intensity is 106 (inactive) with TDF [3] and 111 (inactive) in the assay on HCC1569 [4].

Consider `OCC1=CC(O)C2C=COC(OC3OC(CO)C(O)C(O)C3O)C12` (stereo not given) [Aucubin], for which the cell number came out at 99.6 in the assay with HCC1569 [1] and 107 in the assay with TDF [2]. Besides, the H1.0 immunofluorescence intensity with TDF [3] was 99.8 (inactive); with HCC1569 [4] it was 85 (inactive).

With `COc1ccc2c(c1)c(C1=C(c3c[nH]c4ccccc34)C(=O)NC1=O)cn2CCCN(C)C`, the cell number in the assay on HCC1569 [1] was 83.9; in the assay on TDF [2], 99.3. The figures for the H1.0 immunofluorescence intensity in the assay with TDF [3] and with HCC1569 [4] were 98.6 (inactive) and 174 (active), respectively.

With `O=C1NC(=O)c2c1c1c3ccccc3[nH]c1c1[nH]c3cc(Br)ccc3c21` [Cdk4 Inhibitor], the cell number in the assay with HCC1569 [1] was 74.2; in the assay with TDF [2], 63.5. For the same compound, the H1.0 immunofluorescence intensity with TDF [3] is 91.2 (inactive); in the assay on HCC1569 [4], 208 (active).

Take `CNCCC(Oc1ccc(C(F)(F)F)cc1)c1ccccc1.Cl` (stereo not given) [Fluoxetine hydrochloride]: the cell number in the assay with HCC1569 [1] came to 93.1; in the assay on TDF [2], 85.7. The H1.0 immunofluorescence intensity was 108 (inactive) with TDF [3] and 122 (inactive) in the assay with HCC1569 [4].

Turning to `CNCCC(Oc1ccc(C(F)(F)F)cc1)c1ccccc1.Cl` (stereo not drawn) [R-(-)-Fluoxetine hydrochloride], the cell number stood at 92 in the assay on HCC1569 [1] and 105 with TDF [2]. In addition, the H1.0 immunofluorescence intensity in the assay with TDF [3] is 110 (inactive); in the assay on HCC1569 [4] it was 117 (inactive).
